Measured values from the supplement of paper PMC7411054.

Columns and labels:
Assay in all cases: phenotypically active (imaging signature differs from DMSO and reproducible) at any of 0.3-9 uM (binary (1 = active, 0 = inactive)); higher = active
Conditions in all cases: treatment time: 24 h
A549-ACTB-RAB5A = test system: A549-ACTB-RAB5A
Method in brief: (§1)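 Cells from fifteen gene-edited reporter lines (A549, HepG2 and WPMY1) were treated for 24 h at 0.3, 1, 3 or 9 µM and imaged live, four wells per condition. Features were normalised per well to solvent control wells. A condition deviated if ≥3 of 4 wells passed the 95th percentile of control Euclidean distances and was reproducible if its median replicate Pearson correlation beat the 95th percentile of non-replicates; phenotypic activity needed both.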

A549-CANX-COX4 = test system: A549-CANX-COX4
Method in brief: as §1

A549-GM130-SQSTM1 = test system: A549-GM130-SQSTM1
Method in brief: as §1

A549-TP53BP1-CLTA = test system: A549-TP53BP1-CLTA
Method in brief: as §1

A549-TUBA1B-RELA = test system: A549-TUBA1B-RELA
Method in brief: as §1

HepG2-ACTB-RAB5A = test system: HepG2-ACTB-RAB5A
Method in brief: as §1

HepG2-CANX-COX4 = test system: HepG2-CANX-COX4
Method in brief: as §1

HepG2-GM130-SQSTM1 = test system: HepG2-GM130-SQSTM1
Method in brief: as §1

HepG2-TP53BP1-CLTA = test system: HepG2-TP53BP1-CLTA
Method in brief: as §1

HepG2-TUBA1B-RELA = test system: HepG2-TUBA1B-RELA
Method in brief: as §1

WPMY1-ACTB-RAB5A = test system: WPMY1-ACTB-RAB5A
Method in brief: as §1

WPMY1-CANX-COX4 = test system: WPMY1-CANX-COX4
Method in brief: as §1

WPMY1-GM130-SQSTM1 = test system: WPMY1-GM130-SQSTM1
Method in brief: as §1

WPMY1-TP53BP1-CLTA = test system: WPMY1-TP53BP1-CLTA
Method in brief: as §1

WPMY1-TUBA1B-RELA = test system: WPMY1-TUBA1B-RELA
Method in brief: as §1

Measured: phenotypically active

COc1c2c(cc3oc(CO)cc(=O)c13)O[C@@H](C(C)(C)O)C2 [Cimifugin]
inactive: A549-ACTB-RAB5A 0 | A549-CANX-COX4 0 | A549-GM130-SQSTM1 0 | A549-TP53BP1-CLTA 0 | A549-TUBA1B-RELA 0 | HepG2-ACTB-RAB5A 0 | HepG2-CANX-COX4 0 | HepG2-GM130-SQSTM1 0 | HepG2-TP53BP1-CLTA 0 | HepG2-TUBA1B-RELA 0 | WPMY1-ACTB-RAB5A 0 | WPMY1-CANX-COX4 0 | WPMY1-GM130-SQSTM1 0 | WPMY1-TP53BP1-CLTA 0 | WPMY1-TUBA1B-RELA 0

CC(=O)OC(C)C[N+](C)(C)C (stereo not given) [methacholine]
inactive: A549-ACTB-RAB5A 0 | A549-CANX-COX4 0 | A549-GM130-SQSTM1 0 | A549-TP53BP1-CLTA 0 | A549-TUBA1B-RELA 0 | HepG2-ACTB-RAB5A 0 | HepG2-CANX-COX4 0 | HepG2-GM130-SQSTM1 0 | HepG2-TP53BP1-CLTA 0 | HepG2-TUBA1B-RELA 0 | WPMY1-ACTB-RAB5A 0 | WPMY1-CANX-COX4 0 | WPMY1-GM130-SQSTM1 0 | WPMY1-TP53BP1-CLTA 0 | WPMY1-TUBA1B-RELA 0

C[C@]12CC[C@@H]3c4ccc(OS(=O)(=O)O)cc4CC[C@H]3[C@@H]1CCC2=O [estrone sulfuric acid]
inactive: A549-ACTB-RAB5A 0 | A549-CANX-COX4 0 | A549-GM130-SQSTM1 0 | A549-TP53BP1-CLTA 0 | A549-TUBA1B-RELA 0 | HepG2-ACTB-RAB5A 0 | HepG2-CANX-COX4 0 | HepG2-GM130-SQSTM1 0 | HepG2-TP53BP1-CLTA 0 | HepG2-TUBA1B-RELA 0 | WPMY1-ACTB-RAB5A 0 | WPMY1-CANX-COX4 0 | WPMY1-GM130-SQSTM1 0 | WPMY1-TP53BP1-CLTA 0 | WPMY1-TUBA1B-RELA 0

CC(COc1ccccc1)N(CCCl)Cc1ccccc1 (stereo not given) [phenoxybenzamine]
inactive: A549-ACTB-RAB5A 0 | A549-CANX-COX4 0 | A549-GM130-SQSTM1 0 | A549-TP53BP1-CLTA 0 | A549-TUBA1B-RELA 0 | HepG2-ACTB-RAB5A 0 | HepG2-CANX-COX4 0 | HepG2-GM130-SQSTM1 0 | HepG2-TP53BP1-CLTA 0 | HepG2-TUBA1B-RELA 0 | WPMY1-ACTB-RAB5A 0 | WPMY1-CANX-COX4 0 | WPMY1-GM130-SQSTM1 0 | WPMY1-TP53BP1-CLTA 0 | WPMY1-TUBA1B-RELA 0

Cc1c(-c2cnccn2)ssc1=S [Oltipraz]
inactive: A549-ACTB-RAB5A 0 | A549-CANX-COX4 0 | A549-GM130-SQSTM1 0 | A549-TP53BP1-CLTA 0 | A549-TUBA1B-RELA 0 | HepG2-ACTB-RAB5A 0 | HepG2-CANX-COX4 0 | HepG2-GM130-SQSTM1 0 | HepG2-TP53BP1-CLTA 0 | HepG2-TUBA1B-RELA 0 | WPMY1-ACTB-RAB5A 0 | WPMY1-CANX-COX4 0 | WPMY1-GM130-SQSTM1 0 | WPMY1-TP53BP1-CLTA 0 | WPMY1-TUBA1B-RELA 0

CCc1c(C)[nH]c2c1C(=O)C(CN1CCOCC1)CC2 (stereo not given) [molindone]
inactive: A549-ACTB-RAB5A 0 | A549-CANX-COX4 0 | A549-GM130-SQSTM1 0 | A549-TP53BP1-CLTA 0 | A549-TUBA1B-RELA 0 | HepG2-ACTB-RAB5A 0 | HepG2-CANX-COX4 0 | HepG2-GM130-SQSTM1 0 | HepG2-TP53BP1-CLTA 0 | HepG2-TUBA1B-RELA 0 | WPMY1-ACTB-RAB5A 0 | WPMY1-CANX-COX4 0 | WPMY1-GM130-SQSTM1 0 | WPMY1-TP53BP1-CLTA 0 | WPMY1-TUBA1B-RELA 0

Cn1c(=O)c2[nH]cnc2n(C)c1=O [Aminophylline]
inactive: A549-ACTB-RAB5A 0 | A549-CANX-COX4 0 | A549-GM130-SQSTM1 0 | A549-TP53BP1-CLTA 0 | A549-TUBA1B-RELA 0 | HepG2-ACTB-RAB5A 0 | HepG2-CANX-COX4 0 | HepG2-GM130-SQSTM1 0 | HepG2-TP53BP1-CLTA 0 | HepG2-TUBA1B-RELA 0 | WPMY1-ACTB-RAB5A 0 | WPMY1-CANX-COX4 0 | WPMY1-GM130-SQSTM1 0 | WPMY1-TP53BP1-CLTA 0 | WPMY1-TUBA1B-RELA 0

CCc1cccc2c3c([nH]c12)C(CC)(CC(=O)O)OCC3 (stereo not given) [etodolac]
inactive: A549-ACTB-RAB5A 0 | A549-CANX-COX4 0 | A549-GM130-SQSTM1 0 | A549-TP53BP1-CLTA 0 | A549-TUBA1B-RELA 0 | HepG2-ACTB-RAB5A 0 | HepG2-CANX-COX4 0 | HepG2-GM130-SQSTM1 0 | HepG2-TP53BP1-CLTA 0 | HepG2-TUBA1B-RELA 0 | WPMY1-ACTB-RAB5A 0 | WPMY1-CANX-COX4 0 | WPMY1-GM130-SQSTM1 0 | WPMY1-TP53BP1-CLTA 0 | WPMY1-TUBA1B-RELA 0

Cc1ccc(N(CC2=NCCN2)c2cccc(O)c2)cc1 [phentolamine]
inactive: A549-ACTB-RAB5A 0 | A549-CANX-COX4 0 | A549-GM130-SQSTM1 0 | A549-TP53BP1-CLTA 0 | A549-TUBA1B-RELA 0 | HepG2-ACTB-RAB5A 0 | HepG2-CANX-COX4 0 | HepG2-GM130-SQSTM1 0 | HepG2-TP53BP1-CLTA 0 | HepG2-TUBA1B-RELA 0 | WPMY1-ACTB-RAB5A 0 | WPMY1-CANX-COX4 0 | WPMY1-GM130-SQSTM1 0 | WPMY1-TP53BP1-CLTA 0 | WPMY1-TUBA1B-RELA 0

COc1ccccc1OCC(O)CN1CCN(CC(=O)Nc2c(C)cccc2C)CC1 (stereo not given) [ranolazine]
inactive: A549-ACTB-RAB5A 0 | A549-CANX-COX4 0 | A549-GM130-SQSTM1 0 | A549-TP53BP1-CLTA 0 | A549-TUBA1B-RELA 0 | HepG2-ACTB-RAB5A 0 | HepG2-CANX-COX4 0 | HepG2-GM130-SQSTM1 0 | HepG2-TP53BP1-CLTA 0 | HepG2-TUBA1B-RELA 0 | WPMY1-ACTB-RAB5A 0 | WPMY1-CANX-COX4 0 | WPMY1-GM130-SQSTM1 0 | WPMY1-TP53BP1-CLTA 0 | WPMY1-TUBA1B-RELA 0

CC(=O)O[C@H]1C[C@@H]2CC[C@@H]3[C@H](CC[C@@]4(C)[C@H]3C[C@H]([N+]3(C)CCCCC3)[C@@H]4OC(C)=O)[C@@]2(C)C[C@@H]1N1CCCCC1 [vecuronium]
inactive: A549-ACTB-RAB5A 0 | A549-CANX-COX4 0 | A549-GM130-SQSTM1 0 | A549-TP53BP1-CLTA 0 | A549-TUBA1B-RELA 0 | HepG2-ACTB-RAB5A 0 | HepG2-CANX-COX4 0 | HepG2-GM130-SQSTM1 0 | HepG2-TP53BP1-CLTA 0 | HepG2-TUBA1B-RELA 0 | WPMY1-ACTB-RAB5A 0 | WPMY1-CANX-COX4 0 | WPMY1-GM130-SQSTM1 0 | WPMY1-TP53BP1-CLTA 0 | WPMY1-TUBA1B-RELA 0

NCCC(=O)NCCc1c[nH]cn1 [Carcinine]
inactive: A549-ACTB-RAB5A 0 | A549-CANX-COX4 0 | A549-GM130-SQSTM1 0 | A549-TP53BP1-CLTA 0 | A549-TUBA1B-RELA 0 | HepG2-ACTB-RAB5A 0 | HepG2-CANX-COX4 0 | HepG2-GM130-SQSTM1 0 | HepG2-TP53BP1-CLTA 0 | HepG2-TUBA1B-RELA 0 | WPMY1-ACTB-RAB5A 0 | WPMY1-CANX-COX4 0 | WPMY1-GM130-SQSTM1 0 | WPMY1-TP53BP1-CLTA 0 | WPMY1-TUBA1B-RELA 0
